Source: PubChem BioAssay
The source made the active and inactive calls. Unless noted, how the calls were made is not given here.

What was measured:
[1] = tested on: Wnt5a (protein binding on small-molecule microarray); assay: Wnt5a binders on small-molecule microarray, primary screen, biophysical, 635/667 nm fluorescence (AID 1142); conditions: 635 nm fluorescence, higher = more signal;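 further: fluorescence read at 667 nm with signal to noise per printed feature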
[2] = cell viability in Huh7 cells, primary screen, cytotoxicity control for HCV replication inhibitor project, CellTiter-Glo luminescence, basal, 48 h (AID 1143); conditions: Huh7 HCV replicon, higher = more signal, called active from +8 up or from −8 down;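 further: Huh7 hepatoma cells carrying a hepatitis C replication reporter with no stimulus; test concentration not given here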
[3] = P. aeruginosa biofilm formation inhibitors, primary screen, PAO1 strain, BacTiter-Glo luminescence, LB-PBS (AID 1144); conditions: 12 h, higher = more signal
[4] = CREB reporter modulators without forskolin, primary screen, cell-based, PC12, CRE-LacZ reporter, unstimulated (AID 1145); conditions: no forskolin, luminescence, 4.5 h, higher = more signal, called active from +8 up or from −8 down
[5] = CREB reporter modulators under forskolin, primary screen, cell-based, PC12, CRE-LacZ reporter, forskolin-stimulated (AID 1146); conditions: luminescence, 4.5 h, higher = more signal, called active from +8 up or from −8 down;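 further: PC12 cells with 6xCRE LacZ reporter stimulated by forskolin 10 µM; beta-galactosidase reporter signal reflecting CREB driven transcription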
[6] = target: Streptavidin (Streptomyces avidinii) (UniProt P22629); assay: streptavidin binders on small-molecule microarray, primary screen, artefact control for SMM compound annotation, biophysical, 635/667 nm fluorescence (AID 1147); conditions: streptavidin binding, higher = more signal;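 further: signal reflects streptavidin binding to arrayed compounds as a control protein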
Streptavidin (Streptomyces avidinii), sequence (P22629 whole entry, looked up): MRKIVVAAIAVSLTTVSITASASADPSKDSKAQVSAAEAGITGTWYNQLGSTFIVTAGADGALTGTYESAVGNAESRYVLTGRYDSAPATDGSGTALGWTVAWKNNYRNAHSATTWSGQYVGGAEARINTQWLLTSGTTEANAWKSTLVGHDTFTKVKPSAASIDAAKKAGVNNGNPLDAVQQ

[7] = small-molecule binders of probe aInhba, primary screen, biochemical, small-molecule microarray, 635/667 nm fluorescence (AID 1148); conditions: higher = more signal;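 further: score merges 667nm spot fluorescence with signal-to-noise for antibody binding to printed compounds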
Torsin-1A (Homo sapiens) [8] = target: Torsin-1A (Homo sapiens) (UniProt O14656); assay: torsin A binders from cell lysate, primary screen, small-molecule microarray, wild-type, 635/667 nm (AID 1149); conditions: COS7 hTOR1A-WT lysate, 635 nm fluorescence, higher = more signal
Torsin-1A (Homo sapiens), sequence (O14656 whole entry, looked up): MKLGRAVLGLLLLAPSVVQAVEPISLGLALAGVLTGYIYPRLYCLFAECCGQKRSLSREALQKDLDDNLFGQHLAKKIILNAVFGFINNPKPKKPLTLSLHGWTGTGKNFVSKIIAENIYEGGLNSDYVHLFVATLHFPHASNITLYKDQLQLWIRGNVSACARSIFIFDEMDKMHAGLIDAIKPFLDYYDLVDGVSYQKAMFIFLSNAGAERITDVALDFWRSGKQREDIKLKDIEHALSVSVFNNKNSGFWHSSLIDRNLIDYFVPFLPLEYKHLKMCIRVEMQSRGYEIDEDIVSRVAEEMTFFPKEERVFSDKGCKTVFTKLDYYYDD

Torsin-1A (Homo sapiens) [9] = target: Torsin-1A (Homo sapiens) (UniProt O14656); assay: small-molecule binders of mutant TOR1A in lysate, primary screen, cell lysate, small-molecule microarray, COS7 lysate, 635/667 nm fluorescence (AID 1150); conditions: COS7 hTOR1A mutant lysate, 635 nm fluorescence, higher = more signal;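 further: score pools 667 nm emission and signal to noise measuring lysate protein binding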
[10] = tested on: Sonic hedgehog protein (Shh); assay: small-molecule binders of Shh protein, primary screen, biochemical, small-molecule microarray, 635/667 nm fluorescence (AID 1151); conditions: small-molecule microarray binding, 635 nm fluorescence; higher = more signal;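 further: Shh protein binding to compounds spotted on small-molecule microarray slides; score combines spot fluorescence intensity with signal-to-noise across triplicate slides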
[11] = E. coli DRC41 culture turbidity changes, primary screen, E. coli filamentation inducer project, strain DRC41, OD650, 48 h (AID 1152);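 further: E. coli MC1000 strain DRC41 lacking acrAB efflux pump and sulA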; conditions: E. coli DRC41 (acrAB sulA), higher = more signal, called active from +8 up or from −8 down
[12] = small-molecule binders of probe aLefty1, primary screen, biochemical, small-molecule microarray, 635/667 nm fluorescence (AID 1153); conditions: higher = more signal;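 further: score merges spot fluorescence with signal-to-noise ratio from the scanned slide images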
[13] = PSAC antagonists in infected red cells, primary screen, cell-based, P. falciparum Indochina, OD700, 1 h (AID 1154); conditions: P. falciparum Indochina infected RBC osmotic lysis, higher = more signal, called active from +8 up or from −8 down
[14] = PSAC antagonists in infected red cells, primary screen, cell-based, P. falciparum Indochina, OD700, 2 h (AID 1155);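 further: lysis reports solute entry through the parasite surface anion channel PSAC; channel blockers reduce lysis of infected cells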; conditions: P. falciparum Indochina infected erythrocytes, osmotic lysis OD700; higher = more signal, called active from +8 up or from −8 down
[15] = osmotic lysis modulators in infected erythrocytes, primary screen, PSAC antagonist project, cell-based, P. falciparum Indochina, OD700, 3 h (AID 1156); conditions: higher = more signal, called active from +8 up or from −8 down
[16] = PSAC antagonists in infected red cells, primary screen, cell-based, P. falciparum Indochina, OD700, 18 h (AID 1157); conditions: P. falciparum Indochina infected erythrocytes, osmotic lysis OD700, 18 h; higher = more signal, called active from +8 up or from −8 down
[17] = modulators of S6 phosphorylation in cells, primary screen, cell-based, A549, cytoblot, luminescence, serum-stimulated (AID 1158); conditions: A549 phospho-S6 cytoblot, 5 h, higher = more signal;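 further: serum-stimulated A549 lung adenocarcinoma cells; signal is phosphorylated S6 detected by cytoblot immunostaining with HRP secondary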
[18] = target: NADPH oxidase 2 (Homo sapiens) (UniProt P04839); assay: NOX2-dependent H2O2 signal modulators, primary screen, NOX inhibitor project, cell-based, HEK293-NOX2, PMA-stimulated, Amplex Red fluorescence (AID 1159); conditions: 45 min, higher = more signal, called active from +8 up or from −8 down; further: test concentration not given here
NADPH oxidase 2 (Homo sapiens), sequence (P04839 whole entry, looked up): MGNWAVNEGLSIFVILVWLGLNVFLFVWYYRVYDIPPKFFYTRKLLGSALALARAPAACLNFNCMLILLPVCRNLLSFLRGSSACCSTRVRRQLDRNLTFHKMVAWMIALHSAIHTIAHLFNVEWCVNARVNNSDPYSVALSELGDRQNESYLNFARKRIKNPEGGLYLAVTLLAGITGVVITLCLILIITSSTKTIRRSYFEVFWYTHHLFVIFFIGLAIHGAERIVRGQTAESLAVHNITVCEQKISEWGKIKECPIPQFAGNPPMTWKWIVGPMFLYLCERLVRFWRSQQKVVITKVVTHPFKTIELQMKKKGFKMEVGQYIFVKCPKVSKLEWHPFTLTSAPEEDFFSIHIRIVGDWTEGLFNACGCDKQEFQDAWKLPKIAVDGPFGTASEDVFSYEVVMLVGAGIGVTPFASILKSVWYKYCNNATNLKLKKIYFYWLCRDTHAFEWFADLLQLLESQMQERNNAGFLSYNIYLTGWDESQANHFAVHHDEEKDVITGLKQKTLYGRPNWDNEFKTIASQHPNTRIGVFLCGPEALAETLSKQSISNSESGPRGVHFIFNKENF

[19] = target: NADPH oxidase 4 (Homo sapiens) (UniProt Q9NPH5); assay: NOX4-dependent H2O2 signal modulators, primary screen, NOX inhibitor project, cell-based, HEK293-NOX4, tetracycline-induced, Amplex Red fluorescence (AID 1160); conditions: 45 min, higher = more signal, called active from +8 up or from −8 down
NADPH oxidase 4 (Homo sapiens), sequence (Q9NPH5 whole entry, looked up): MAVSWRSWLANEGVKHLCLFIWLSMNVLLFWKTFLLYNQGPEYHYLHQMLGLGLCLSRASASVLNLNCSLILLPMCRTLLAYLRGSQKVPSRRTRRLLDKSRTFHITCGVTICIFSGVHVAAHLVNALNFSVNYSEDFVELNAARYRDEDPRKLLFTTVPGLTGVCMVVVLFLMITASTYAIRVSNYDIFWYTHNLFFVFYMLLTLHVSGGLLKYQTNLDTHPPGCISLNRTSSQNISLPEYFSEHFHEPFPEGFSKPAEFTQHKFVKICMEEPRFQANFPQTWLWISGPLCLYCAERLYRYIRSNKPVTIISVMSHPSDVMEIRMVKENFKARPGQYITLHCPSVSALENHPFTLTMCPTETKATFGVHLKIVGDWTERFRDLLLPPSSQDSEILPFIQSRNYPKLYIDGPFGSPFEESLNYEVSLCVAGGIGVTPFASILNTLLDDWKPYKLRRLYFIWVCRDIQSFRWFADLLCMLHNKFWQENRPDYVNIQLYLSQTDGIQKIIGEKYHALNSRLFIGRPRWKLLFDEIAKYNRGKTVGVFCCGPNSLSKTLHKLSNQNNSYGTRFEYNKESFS

[20] = target: NADPH oxidase 5 (Homo sapiens) (UniProt Q96PH1); assay: NOX5-dependent H2O2 signal modulators, primary screen, NOX inhibitor project, cell-based, HEK293-NOX5, Amplex Red fluorescence (AID 1161); conditions: HEK293-NOX5, ionomycin, 45 min, higher = more signal
NADPH oxidase 5 (Homo sapiens), sequence (Q96PH1 whole entry, looked up): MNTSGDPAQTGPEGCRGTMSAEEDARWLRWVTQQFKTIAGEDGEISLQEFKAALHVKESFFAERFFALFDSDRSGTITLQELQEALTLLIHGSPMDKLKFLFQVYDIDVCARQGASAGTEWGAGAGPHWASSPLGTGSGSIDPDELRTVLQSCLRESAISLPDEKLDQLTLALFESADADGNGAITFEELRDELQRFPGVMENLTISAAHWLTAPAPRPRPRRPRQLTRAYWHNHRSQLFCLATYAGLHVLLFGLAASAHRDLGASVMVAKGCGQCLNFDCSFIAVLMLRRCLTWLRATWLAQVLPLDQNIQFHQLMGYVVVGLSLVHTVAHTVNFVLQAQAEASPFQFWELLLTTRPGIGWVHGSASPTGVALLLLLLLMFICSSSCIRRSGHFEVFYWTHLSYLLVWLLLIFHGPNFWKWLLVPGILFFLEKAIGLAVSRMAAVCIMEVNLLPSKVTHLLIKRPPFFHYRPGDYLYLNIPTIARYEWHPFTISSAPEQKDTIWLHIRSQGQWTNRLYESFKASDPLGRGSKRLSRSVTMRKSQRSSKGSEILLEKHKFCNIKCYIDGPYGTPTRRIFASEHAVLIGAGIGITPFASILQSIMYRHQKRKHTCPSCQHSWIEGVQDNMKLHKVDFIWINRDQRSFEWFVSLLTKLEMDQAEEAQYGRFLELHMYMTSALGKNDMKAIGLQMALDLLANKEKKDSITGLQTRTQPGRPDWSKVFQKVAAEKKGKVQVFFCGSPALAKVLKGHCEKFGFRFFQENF

SMILES | composite z-score [1] | z-score [2] | z-score [3] | z-score [4] | z-score [5] | composite z-score [6] | composite z-score [7] | composite z-score (Torsin-1A (Homo sapiens) [8]) | composite z-score (Torsin-1A (Homo sapiens) [9]) | composite z-score [10] | z-score [11] | composite z-score [12] | z-score [13] | z-score [14] | z-score [15] | z-score [16] | z-score [17] | z-score [18] | z-score [19] | z-score [20]
COC(=O)C(CC#Cc1ccc2c(c1)[C@]1(C(=O)N2)[C@H](C(=O)N2CCCCCCC2)[C@H]2C(=O)O[C@H](c3ccccc3)[C@H](c3ccccc3)N2[C@@H]1c1ccc(O)cc1)C(=O)OC | -0.593 | -4.23 (inactive) | 0.144 (inactive) | 0.0736 (inactive) | -0.928 (inactive) | -1.01 | 0.539 | -0.998 | -0.529 | -0.657 | 0.752 (inactive) | 0.297 | 0.561 (inactive) | -0.312 (inactive) | -0.221 (inactive) | -1.18 (inactive) | 1.28 | 0.455 (inactive) | 0.264 (inactive) | 0.147
COc1cc(Cc2cc3c(c(CCc4ccccc4)n2)[Si](C(C)C)(C(C)C)OC3)cc(OC)c1OC | -0.179 | -1.86 (inactive) | -0.554 (inactive) | -0.0989 (inactive) | 0.132 (inactive) | 0.977 | -0.159 | 0.1 | 0.0658 | 0.553 | -0.655 (inactive) | -0.0501 | 2.06 (inactive) | 0.481 (inactive) | -0.411 (inactive) | -0.232 (inactive) | -0.475 | -0.195 (inactive) | -0.231 (inactive) | -2.59
C=CCC(OC(C)=O)[C@@H]1[C@@H](N(Cc2cccc3ccccc23)C(=O)c2ccc(C)cc2)c2cc(OCCCO)ccc2N1C(=O)c1ccc(-c2ccccc2)cc1 (stereo not given in full) | -0.0459 | -0.552 (inactive) | 0.528 (inactive) | 0.455 (inactive) | 0.289 (inactive) | 0.425 | -0.0719 | 0.0621 | -0.213 | 0.0891 | 2.5 (inactive) | 0.0384 | 0.441 (inactive) | -1.33 (inactive) | -1.24 (inactive) | -1.5 (inactive) | 2.07 | -0.0559 (inactive) | 1.01 (inactive) | 2.96
Cc1ccc(S[C@]2(C(=O)NC(C)C)CC(=O)N(Cc3cc(C(F)(F)F)cc(C(F)(F)F)c3)[C@@H]2c2ccc(CO)cc2I)cc1 | -0.168 | -1.11 (inactive) | 0.381 (inactive) | -0.554 (inactive) | 1.28 (inactive) | -0.995 | -0.148 | 0.61 | 1.66 | -0.0174 | 0.191 (inactive) | -0.136 | 3.22 (inactive) | 0.504 (inactive) | -0.365 (inactive) | 0.132 (inactive) | -0.398 | 1.57 (inactive) | -1.07 (inactive) | 2.23
